High-throughput results: PubChem BioAssay, several laboratories
PfHsp90 yeast 2: growth inhibition of PfHsp90-expressing yeast, primary screen, antimalarial PfHsp90 inhibitor project, S. cerevisiae, BacTiter-Glo luminescence, single point, set 2; BacTiter-Glo ATP, 48 h; yeast lacking PDR1 and PDR3 efflux regulators; inhibition, % at 9.4 µM; hit rate 0.32% among 310,000; AID 504621, 2011;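 active = every replicate shows inhibition above about 80%, whatever the replicate mean, limit read from the data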;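 also: 0% = DMSO neutral controls and 100% = 20 µM radicicol positive controls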
tim10-1 inh: growth inhibitors of tim10-1 mutant yeast, primary screen, luminescence, uHTS | S. cerevisiae tim10-1 ts strain growth, BacTiter-Glo, 24 h | inhibition, % at 20 µM | hit rate 2.2% among 330,000 | AID 463190, 2010;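 active = inhibition of at least 40%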;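 also: mutant grown at 25 °C; 0% = DMSO wells with yeast and 100% = wells holding no yeast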
TIM10 inh: growth inhibitors of isogenic TIM10 control yeast, primary screen, counter-screen for tim10-1 yeast inhibitor project, luminescence, uHTS; S. cerevisiae TIM10 strain growth, BacTiter-Glo luminescence, 24 h; inhibition, % at 10 µM; hit rate 1.4% among 330,000;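 active = inhibition of 40% or more at the single tested concentration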;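 also: wild-type TIM10 isogenic control strain grown at permissive 25 °C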
NLRP3 yeast inh: NALP3 inflammasome inhibitors in reconstituted yeast, primary screen, luminescence, uHTS. AID 2825, 2010. inhibition, % at 10 µM. hit rate 0.39% among 330,000. Yeast reconstituted NLRP3/ASC/caspase-1, beta-gal luminescence, 24 h;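 active = inhibition of 50% or more; inactive = inhibition below 50%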;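 also: plate controls were induced DMSO wells for no effect and uninduced yeast grown without galactose for full effect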
tim23-1 inh: growth inhibitors of tim23-1 mutant yeast, primary screen, luminescence, uHTS | S. cerevisiae tim23-1 growth, BacTiter-Glo luminescence, 24 h | inhibition, % at 20 µM | hit rate 1.3% among 330,000;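 active = growth inhibition of the mutant yeast at or above 50%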;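 also: temperature-sensitive mutant grown at 25 °C; plate controls were DMSO-treated mutant yeast for no effect and medium wells lacking yeast for full effect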
tim10-1 confirm: growth inhibitors of tim10-1 mutant yeast, confirmation, single concentration, luminescence, S. cerevisiae. shares compounds with tim10-1 inh. S. cerevisiae tim10-1 ts strain growth, BacTiter-Glo, 24 h. inhibition, % at 20 µM. hit rate 56% among 7,400. AID 463213, 2010;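 active = inhibition of yeast growth at or above a set limit in either of two repeat tests at 20 µM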;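 also: tim10-1 mutant grown at permissive 25 °C to find synthetic lethal compounds; 0% = DMSO yeast wells and 100% = medium wells without yeast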
tim10 confirm: growth inhibitors of wild-type TIM10 yeast, confirmation, counter-screen for tim10-1 synthetic lethality project, single concentration, luminescence, S. cerevisiae; inhibition, % at 10 µM; hit rate 63% among 4,600; shares compounds with TIM10 inh; S. cerevisiae tim10 strain growth, BacTiter-Glo luminescence, 24 h;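 active = inhibition of yeast growth at or above a set limit in either of two replicates at 10 µM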;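 also: this counterscreen used the strain with wild-type TIM10; 0% = yeast with DMSO and 100% = medium wells lacking yeast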
tim23-1 confirm: tim23-1 mutant yeast growth inhibitors, confirmation, luminescence, single concentration; hit rate 83% among 4,400; AID 463218, 2010; inhibition, % at 20 µM; shares compounds with tim23-1 inh; S. cerevisiae tim23-1 growth, BacTiter-Glo luminescence, 24 h;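 active = inhibition above about 39% in either of two replicate wells at 20 µM, limit read from the data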;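 also: temperature-sensitive tim23-1 mutant grown at 25 °C; 0% = DMSO wells with yeast and 100% = medium wells without yeast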
Starred values were filed as active, the others as inactive; · = no result shown. Rows were chosen to be rich in hits. Some 3.7% of all compounds tested hit in one or more screens of this group.

SMILES	PfHsp90 yeast 2	tim10-1 inh	TIM10 inh	NLRP3 yeast inh	tim23-1 inh	tim10-1 confirm	tim23-1 confirm	others
Cc1ccc(NC(=O)COc2ccc(N(C)C(=O)C(C)(C)C)cc2)cc1S(=O)(=O)N1CCCCC1	-9.4	9.2	7.2	16.0	4.7	·	·
N/C(=N/O)c1nc(N2CCCC2)nc(N2CCCC2)n1	·	-4.8	-6.4	6.9	-9.3	·	·
CN(c1cccc(Cl)c1)S(=O)(=O)c1cccc(C(=O)Nc2nc3ccccc3[nH]2)c1	15.5	38.9	26.5	3.4	48.4	·	·
O=C(/C=C/c1cccs1)NC(=S)NNC(=O)c1ccccc1O	28.4	44.5*	42.3*	48.4	64.5*	24.2	66.4*	tim10 confirm=41.7*
O=C(O)c1ccccc1NC1CCCCC1NS(=O)(=O)c1ccccc1 (stereo not drawn)	-4.6	10.4	-0.9	-5.3	4.2	·	·
CN(C)c1ccc(/C=C(/C(=O)c2ccc(Cl)cc2Cl)n2cncn2)cc1	-8.4	52.8*	51.0*	8.9	54.2*	40.7*	56.2*	tim10 confirm=-26.4
O=C(c1ccccc1)c1ccc2cc(O)ccc2c1	-14.0	47.8*	26.4	12.2	59.2*	34.7*	53.0*
Cc1cc(C)n(C(C[N+](=O)[O-])c2ccc(Cl)cc2)n1 (stereo not drawn)	7.0	41.8*	76.8*	22.1	75.7*	54.0*	29.6	tim10 confirm=67.5*
O=C(OCn1ncc(Cl)c(Cl)c1=O)c1ccc(C(F)(F)F)cc1	51.9	75.2*	42.2*	-27.6	77.9*	74.0*	78.7*	tim10 confirm=41.4*
CCN(CC)S(=O)(=O)c1ccc(N2CCN(C)CC2)c(NC(=O)COc2ccc(F)cc2Cl)c1	·	-1.2	5.4	7.1	-0.1	·	·
Cc1cc(OC(C)C(=O)NCC(O)c2ccccc2)c2c(C)cc(=O)oc2c1 (stereo not drawn)	-3.8	-0.3	-7.7	-3.4	-0.4	·	·
O=[N+]([O-])c1c(C(Cl)Cl)nn(-c2ccc(Cl)cc2)c1N1CCCCC1	-15.2	44.4*	55.8*	7.7	64.4*	62.1*	67.3*	tim10 confirm=41.0*
Cc1cccc(Nc2nc(-c3cccs3)cs2)n1	0.3	5.7	30.3	23.2	44.3	·	·
O=C1NCCNC1c1ccccc1 (stereo not drawn)	1.8	·	·	·	·	·	·
O=C(O)c1ccccc1N=Nc1ccc(O)cc1	-13.3	6.7	2.2	14.5	11.5	·	·
O=c1[nH]cnc2c1c(-c1ccccc1)cn2-c1cccc(Cl)c1	-9.9	46.4*	24.6	-29.9	60.1*	36.2*	38.0*
COc1cc(/C=C2\COC/C(=C\c3ccc(O)c(OC)c3)C2=O)ccc1O	-4.4	71.3*	67.0*	42.7	68.6*	67.7*	81.8*	tim10 confirm=61.3*
COc1ccc(-c2csc(COC(=O)C(C)(C)C)n2)cc1	5.1	17.7	-11.5	19.6	7.3	·	·
COc1ccc(OC)c(NC(=O)c2ccccc2OC(C)=O)c1	-17.3	62.4*	21.5	30.9	54.0*	32.2*	49.5*
COc1ccc(NC(=O)/C(Cl)=C(/Cl)S(=O)Cc2ccccc2Cl)cn1 (stereo not drawn)	107.2*	41.8*	54.5*	28.5	79.3*	22.9	21.3	tim10 confirm=84.4*
COc1cc(NC(=O)C2CC(c3c(F)cccc3Cl)=NO2)c(OC)cc1Cl (stereo not drawn)	-39.9	11.6	-3.6	25.2	26.4	·	·
CCOc1ccc(C(=O)NCC(=O)NNC(=O)CN(C)S(=O)(=O)c2ccc(Cl)cc2)cc1OCC	-27.1	·	·	·	·	·	·
Cc1cc(Nc2nc3ccccc3nc2Cl)n(-c2ccccc2)n1	-16.9	40.0	30.9	5.9	37.8	22.7	·
CC(C)c1ccc(NC2CCCN(C(=O)c3cccs3)C2)cc1 (stereo not drawn)	-151.0	26.5	17.1	16.1	24.0	·	·
CCN=c1scc(-c2ccc3c(c2)NC(=O)CO3)n1N=C1CCCC1	1.7	11.5	12.4	6.8	32.7	·	·
SMILES	PfHsp90 yeast 2	tim10-1 inh	TIM10 inh	NLRP3 yeast inh	tim23-1 inh	tim10-1 confirm	tim23-1 confirm	others
COc1ccc(N2CCN(C(=O)c3sc4nc(-c5ccc(F)cc5)cn4c3C)CC2)cc1	-7.8	-6.8	-15.9	14.3	5.2	·	·
CCOC(=O)/C(C#N)=C/c1cc2ccccc2nc1N1CCCCC1	-1.2	30.4	11.8	-10.1	23.4	·	·
O=C(NC(=S)Nc1ccccc1N1CCCCC1)c1ccc(F)cc1Cl	-12.5	33.8	33.3	19.1	41.4	·	·
O=C(CN1C(=O)C2C3CCC(C3)C2C1=O)OCC(=O)c1ccccc1 (stereo not drawn)	1.9	-7.1	7.9	0.7	-6.4	·	·
O=C1CCc2cc(S(=O)(=O)NC3CCCCC3)cc3c2N1CC3	33.3	1.4	2.8	13.2	-2.9	·	·
CC(C)(C)Nc1c([N+](=O)[O-])c(=O)sc2ccccc12	1.2	54.6*	59.6*	15.2	71.3*	52.8*	68.6*	tim10 confirm=48.6*
CCN(CC)CCCNC1=C(Cl)C(=O)c2ccccc2C1=O	·	17.0	1.2	12.3	8.4	·	·
CCOc1ccc(CCNC(=O)CCn2ccc3cc(S(=O)(=O)N4CCCC4)ccc32)cc1	28.1	15.8	5.5	2.8	10.6	·	·
Cc1ccc(O)c(N=Cc2cc(Cc3ccccc3)cc([N+](=O)[O-])c2O)c1	100.9*	52.1*	36.5	38.5	51.4*	29.3	61.1*
COc1cccc(CNC(=O)c2cccc(NC(=O)CC3SC(N4CCCCC4)=NC3=O)c2)c1 (stereo not drawn)	11.1	12.8	0.5	4.8	6.1	·	·
CCOc1ccc(S(=O)(=O)NCc2cccs2)cc1	4.2	23.5	8.5	13.6	21.2	·	·
CC(C)Cn1c(N)c(C(=O)COC(=O)c2c(O)c(Cl)cc(Cl)c2Cl)c(=O)n(C)c1=O	-21.1	41.8*	25.6	18.0	50.9*	25.9	57.5*
O=C(CSc1nnc(SCC(=O)c2ccco2)s1)c1ccco1	3.4	27.2	-3.1	12.9	29.1	·	·
OCCC1CN(Cc2cc3c(cc2Cl)OCO3)CCN1Cc1ccccc1 (stereo not drawn)	-14.6	14.2	-15.8	19.4	10.9	·	·
CCn1c(O)c(C2=c3ccccc3=NC2=O)c2cc(Br)ccc21	·	61.1*	60.4*	29.0	74.6*	51.4*	69.3*	tim10 confirm=68.1*
COc1ccc(-n2c(COc3ccc(Cl)cc3)nnc2SCc2ccc(C#N)cc2)cc1	-2.8	39.9	23.5	14.0	23.4	·	·
